The list is not random: actives were taken first. Their share in the collection is about 2.3%.
HepG2 tox-1: HepG2 cytotoxicity, counter-screen for TGF-b inhibitors; HepG2 CAGA-GFP viability, ATP luminescence, 18 h; Potency, µM (titrated, usually from 46.1 µM), actives largely listed as cytotoxic; hit rate 0.76% among 410,000
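HepG2 CAGA-GFP cells (1000/well, DMEM with 1% FBS) received compound, then TGF-beta at 500 pg/mL final, and were incubated 18 hours at 37 degrees C. Viability was read by CellTiter-Glo luminescence. Media-only wells were set as complete cell-killing and DMSO as no toxicity.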
ATXN2 expr inh: ATXN2 expression inhibition; AID 1745845; HEK-293 ATXN2-luciferase reporter, luminescence, 24 h; hit rate 0.72% among 360,000; Potency, µM (highest dose often 57 µM), usual class: inhibitors; further: nearly all actives have a fitted effect of over 55% in size
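qHTS (up to 57 uM final) was run with 24 h compound exposure of reporter cells at 37 °C. Each well was multiplexed: SteadyGlo luminescence measured ATXN2-luciferase expression after a fluorogenic Gly-Phe-AFC viability readout (25 uM final).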
TGFb inhibitor: blocks TGF-b signaling; HepG2 CAGA-GFP TGF-b/SMAD3 reporter, GFP fluorescence, 18 h; TGF-beta stimulated, 500 pg/mL final; Potency, µM (titrated, usually from 46.1 µM), most hits filed as inhibitors; hit rate 1.2% among 410,000; AID 588855; further: nearly all actives have a fitted effect of over 65% in size
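Inhibition of TGF-beta-driven CAGA-GFP reporter expression in HEPG2 cells is measured by cellular GFP fluorescence after 18 h stimulation with 500 pg/mL recombinant TGF-beta in 1% FBS medium at 37 degrees C.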
S2 tox: reduces viability in counter-screen for ATXN expression inhibitors. S2 cells (HEK-293 line with an ATXN2-luciferase reporter) viability, CellTiter-Fluor protease fluorescence, 24 h. hit rate 0.49% among 400,000. Potency, µM (titrated, usually from 56.7 µM), most hits filed as cytotoxic; further: nearly all actives have a fitted effect of over 40% in size
TGFb confirm: TGF-b pathway inhibition, cherry-pick retest. shares compounds with TGFb inhibitor. HepG2 CAGA-GFP TGF-b reporter, GFP fluorescence, 18 h; cells stimulated with TGF-beta, 500 pg/mL. Potency, µM (series often up to 46.1 µM), actives largely listed as inhibitors. hit rate 63% among 1,600. AID 720534; further: nearly all actives have a fitted effect of over 65% in size
HepG2 tox-2: HepG2 cytotoxicity, TGF-b inhibitor counterscreen | HepG2 CAGA-GFP viability, ATP luminescence, 18 h; cells stimulated with TGF-beta, 500 pg/mL | shares compounds with TGFb inhibitor | Potency, µM (titrated, usually from 46.1 µM), usual class: inhibitors | hit rate 27% among 1,600; further: nearly all actives have a fitted effect of over 70% in size
CCL64 TGFb inh: TGF-b inhibition, CCL64 orthogonal assay | shares compounds with TGFb inhibitor | CCL64 CAGA-GFP reporter, TGF-b stimulated, GFP fluorescence, 18 h | Potency, µM (series often up to 46.1 µM), actives largely listed as inhibitors | hit rate 41% among 1,600 | AID 720536; further: nearly all actives have a fitted effect of over 65% in size
COP TGFb inh: blocks TGF-b signaling in HepG2 COP reporter | shares compounds with TGFb inhibitor | HepG2 COP-GFP TGF-b reporter, GFP fluorescence, 18 h; cells stimulated by added recombinant TGF-beta | Potency, µM (top dose mostly 46.1 µM), usual class: inhibitors | hit rate 3% among 1,600; further: nearly all actives have a fitted effect of over 70% in size
Large screens that a line does not name were inactive (follow-up assays come after a bar, where shown). The call rests on the fitted dose curve; in most records, active means well fitted curve in the direction sought with a large enough effect; inconclusive means small, poorly fitted or top-dose-only effect, or another doubt; inactive means no such curve, though single readings can be large; an effect the other way counts as inactive or inconclusive.

O=C(/C=C/c1ccc(C(F)(F)F)cc1)OC(C(=O)NC1CC1)c1ccccc1 (stereo not drawn)	none (no result: ATXN2 expr inh, S2 tox)
C[C@@H]1[C@H](c2ccccc2)OCCS(=O)(=O)N1Cc1ccc(Cl)cc1	TGFb inhibitor inconclusive (no result: ATXN2 expr inh, S2 tox)
CCCC(O)(c1ccccc1)C(CN1CCOCC1)c1ccccc1 (stereo not drawn)	none
Nc1ncnc2c1ncn2[C@@H]1O[C@H](C(=O)NCc2ccc(OC(F)(F)F)cc2)[C@@H](O)[C@H]1O	TGFb inhibitor inconclusive | TGFb confirm inconclusive | HepG2 tox-2 inactive | CCL64 TGFb inh inactive | COP TGFb inh inactive
Cc1ccc2sc(N(CCCN(C)C)C(=O)CCS(=O)(=O)c3ccccc3)nc2c1C	HepG2 tox-1 6.3µM, ATXN2 expr inh inconclusive, TGFb inhibitor 5.6µM (no result: S2 tox) | TGFb confirm inconclusive | HepG2 tox-2 inconclusive | CCL64 TGFb inh 3.3µM | COP TGFb inh inconclusive
COc1ccc(C(=O)NCc2nc(-c3ccccc3NC(=O)c3cc(C)oc3C)oc2C)cc1F	none (no result: HepG2 tox-1, ATXN2 expr inh, TGFb inhibitor)
CN(C)S(=O)(=O)c1cc(NC(=O)CSc2nn(-c3ccc(Cl)cc3)c(=S)s2)ccc1Cl	ATXN2 expr inh inconclusive, TGFb inhibitor 11.2µM | TGFb confirm 3.66µM | HepG2 tox-2 inconclusive | CCL64 TGFb inh inconclusive | COP TGFb inh inactive
O=C(Oc1c(Cl)cc(Cl)c2cccnc12)c1ccco1	ATXN2 expr inh inconclusive, TGFb inhibitor 6.31µM, S2 tox inconclusive | TGFb confirm 18.4µM | HepG2 tox-2 inconclusive | CCL64 TGFb inh inconclusive | COP TGFb inh inactive
Cc1ccc(CN2C[C@H](Sc3ccccn3)C[C@H]2C(=O)Nc2ccc3sc(C)nc3c2)s1	none (no result: HepG2 tox-1, ATXN2 expr inh, TGFb inhibitor)
CCN1CCN(c2cc(C)c3cc(NC(=O)/C=C/c4cccc(Cl)c4)ccc3n2)CC1	S2 tox inconclusive
COCC(=O)Nc1cc(C(=O)N2CCN(c3ccccc3)CC2C)c2c(c1)nc(-c1ccncc1)n2C (stereo not drawn)	none (no result: HepG2 tox-1, ATXN2 expr inh, TGFb inhibitor)
CCc1ccc(CN(C)C(=O)c2cc(COc3cccc4cnccc34)on2)cc1	TGFb inhibitor 10µM (no result: ATXN2 expr inh) | TGFb confirm inconclusive | HepG2 tox-2 inconclusive | CCL64 TGFb inh inconclusive | COP TGFb inh inactive
CCOC(=O)N1CCC(n2c(=O)[nH]c3cc(Cl)ccc32)CC1	ATXN2 expr inh inconclusive (no result: HepG2 tox-1, TGFb inhibitor)
CCc1nc2c(OCc3cc(Cl)cc(Cl)c3)cccn2c1N(C)C(=O)c1ccc(OC)cc1	ATXN2 expr inh inconclusive, TGFb inhibitor 4µM, S2 tox inconclusive | TGFb confirm inconclusive | HepG2 tox-2 inconclusive | CCL64 TGFb inh inconclusive | COP TGFb inh inactive
OC(C1=C/C(=C\c2ccncc2)c2ccccc21)c1ccncc1 (stereo not drawn)	TGFb inhibitor inconclusive (no result: ATXN2 expr inh, S2 tox)
O=C(CSc1nc(N2CCCCC2)nc(N2CCCCC2)n1)N1CCN(c2ccccc2)CC1	TGFb inhibitor 6.3µM | TGFb confirm 16µM | HepG2 tox-2 inactive | CCL64 TGFb inh inconclusive | COP TGFb inh inactive
COc1ccccc1/C=C/c1nc2ccccc2s1	none (no result: ATXN2 expr inh, S2 tox)
COc1ccc(OC)c(S(=O)(=O)Nc2cc(Cl)cc(Cl)c2)c1	TGFb inhibitor 7.94µM | TGFb confirm 20.6µM | HepG2 tox-2 inactive | CCL64 TGFb inh inactive | COP TGFb inh inactive
CCN(CC)c1ccc(/C=C/c2cc(Cl)nc3ccccc23)cc1	none (no result: ATXN2 expr inh, S2 tox)
CSc1cccc(NC(=O)CCCOc2ccc(Cl)cc2C)c1	TGFb inhibitor 13µM | TGFb confirm 21µM | HepG2 tox-2 inactive | CCL64 TGFb inh inactive | COP TGFb inh inactive
Cc1ccc(NC(=O)CSc2nn(-c3ccc(Cl)cc3)c(=S)s2)cc1S(=O)(=O)N(C)C	TGFb inhibitor inconclusive | TGFb confirm inconclusive | HepG2 tox-2 inconclusive | CCL64 TGFb inh inactive | COP TGFb inh inactive
Cc1ccc2c(c1)CN(CCNC(=O)c1n[nH]c3c1CCCC3)CC(C)O2 (stereo not drawn)	none (no result: HepG2 tox-1, ATXN2 expr inh, TGFb inhibitor)
Cc1ccc(NC(=O)CNc2ccc(Cl)c(Cl)c2)cc1S(=O)(=O)N(C)C	ATXN2 expr inh inconclusive, TGFb inhibitor 10µM, S2 tox inconclusive | TGFb confirm 11.6µM | HepG2 tox-2 inconclusive | CCL64 TGFb inh inconclusive | COP TGFb inh inactive
COc1ccc([C@H]2CC(=O)C=C(/C=C/c3ccccc3)C2)cc1OC	ATXN2 expr inh inconclusive, TGFb inhibitor 12.6µM, S2 tox inconclusive | TGFb confirm inconclusive | HepG2 tox-2 inactive | CCL64 TGFb inh inconclusive | COP TGFb inh inactive
Cc1ccc(-c2ccccc2[C@@H]2C[C@H]3CN(C)C(=O)[C@]34CCCN24)o1	ATXN2 expr inh inconclusive
COC(C(=O)C(O)C(C)O)C1Cc2cc3cc(OC4CC(OC5CC(O)C(O)C(C)O5)C(O)C(C)O4)c(C)c(O)c3c(O)c2C(=O)C1OC1CC(OC2CC(OC3CC(O)C(OC)C(C)O3)C(O)C(C)O2)C(O)C(C)O1 (stereo not drawn)	ATXN2 expr inh 10µM, TGFb inhibitor 1µM, S2 tox inconclusive | TGFb confirm 0.37µM | HepG2 tox-2 0.092µM | CCL64 TGFb inh 1.6µM | COP TGFb inh inactive
CCOc1ccc(S(=O)(=O)NCCC(=O)N2CCN(c3ccccc3O)CC2)cc1	none
CCOC(=O)c1sc(NC(=O)Nc2ccc(Cl)cc2)cc1C	ATXN2 expr inh inconclusive, TGFb inhibitor 5.62µM | TGFb confirm inconclusive | HepG2 tox-2 inconclusive | CCL64 TGFb inh 16.4µM | COP TGFb inh inactive
O=C(Nc1csc([N+](=O)[O-])c1)Nc1ccccc1Cl	ATXN2 expr inh inconclusive, TGFb inhibitor 12.6µM, S2 tox inconclusive | TGFb confirm 16.4µM | HepG2 tox-2 inconclusive | CCL64 TGFb inh inconclusive | COP TGFb inh inactive
Cc1cc(=O)[nH]c(SCC(=O)Nc2cc(S(=O)(=O)N3CCCC3)ccc2Cl)n1	none
O=c1[nH]n2c(=O)c3c([nH]c2c1N=Nc1cccc(Cl)c1)CCC3	S2 tox inconclusive
O=S(=O)(CC(CN1CCCCC1)N1CCCCC1)c1ccccc1 (stereo not drawn)	HepG2 tox-1 17.8µM, TGFb inhibitor 10µM (no result: ATXN2 expr inh, S2 tox) | TGFb confirm 13µM | HepG2 tox-2 18.4µM | CCL64 TGFb inh 4.61µM | COP TGFb inh inconclusive
CC[N+]1(CC(=O)c2cccs2)CCCCC1	none (no result: ATXN2 expr inh, S2 tox)
Oc1ccccc1-c1n[nH]c(-c2ccccc2O)n1	TGFb inhibitor 2.8µM, S2 tox inconclusive | TGFb confirm inconclusive | HepG2 tox-2 inconclusive | CCL64 TGFb inh inconclusive | COP TGFb inh inactive
Cc1ccc(C)c(NS(=O)(=O)c2cc(C(N)=O)ccc2C)c1	none
